# Bioassay records as filed in PubChem.
# Shown are actives, neighbours in structure and some others; about 1.8% of the full set was active somewhere.
# HEK293 tox: cytotoxicity in counter-screen for GLP-1R inverse agonists | AID 624418 | Potency, µM (titrated, usually from 38.3 µM), for inactives: at the top dose activity change, negative = inhibition, hits mostly inhibitors | HEK293 cAMP-luciferase reporter cells, luminescence, 24 h | hit rate 0.13% among 410,000;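 also: loss of luciferase light is scored as toxicity; % is scaled to controls: 0 for no effect and ±100 for the full control effect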
#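 MLSMR compounds, 24 hr on cells at 37 deg C/5% CO2; luminescence after luciferase reagent (12 min RT). Inhibition counted as the undesired cytotoxic outcome.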
# PTHR1 ag: agonists of human PTHR1 parathyroid hormone receptor | hit rate 0.075% among 410,000 | Potency, µM (doses to about 115 µM), for the others: at the highest dose activation, actives largely listed as activators | HEK293 GP2 PTHR1 cells, GloSensor cAMP luminescence, 1 h; also: nearly all actives have a fitted effect of over 55% in size
#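 HEK-293-derived GP2 cells expressing PTHR1 and a GloSensor cAMP reporter, 3,000/well, plated overnight, given luciferin plus IBMX (each 0.5 mM as added) for 1 h at 37 °C, then compound for 1 h at 37 °C. Luminescence was read after 15 min at room temperature.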
# RGS4 inhibitor: blocks human RGS4-accelerated GTP hydrolysis. P49798. Transcreener GDP fluorescence polarization, RGS4-accelerated GTP hydrolysis. Potency, µM (series often up to 114 µM), for the others: top-dose activity change, negative = inhibition, actives largely listed as inhibitors. hit rate 0.039% among 390,000; also: % is scaled to controls: 0 for no effect and ±100 for the full control effect; nearly all actives have a fitted effect of over 75% in size
# Target sequence (P49798 whole entry, looked up): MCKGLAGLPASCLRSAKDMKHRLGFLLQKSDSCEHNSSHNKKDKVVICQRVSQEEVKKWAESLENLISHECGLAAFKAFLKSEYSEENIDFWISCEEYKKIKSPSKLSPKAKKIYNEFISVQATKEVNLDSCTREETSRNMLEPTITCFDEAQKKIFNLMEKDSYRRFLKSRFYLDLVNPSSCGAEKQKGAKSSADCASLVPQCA
#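 MLSMR compounds (23 nl, pin-transferred) preincubated 10 min at room temperature with a 500nM (2x) first reagent, then RGS4 at 900nM (2x) plus Transcreener GDP mix added; fluorescence polarization (620/688 nm) read before and after 90 min at 30 °C.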
# KAT2A inh: blocks human GCN5L2 histone acetyltransferase | GCN5L2 HAT assay, ThioGlo1 CoA-SH fluorescence | hit rate 0.21% among 390,000 | Q92830 | Potency, µM (top dose mostly 58.9 µM), for inactives: top-dose activity change, negative = inhibition, hits mostly inhibitors | AID 504327; also: % is scaled to controls: 0 for no effect and ±100 for the full control effect
#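 Free CoA generated was detected with ThioGlo1 (50uM) fluorescence at Ex340nm/Em540nm, read immediately and after 20 min at room temperature. Enzyme, 20 nM in HEPES pH 7.5 buffer, saw compounds 15 min before adding 75uM H3(1-25) peptide and 70uM acetyl-CoA.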
# GLP1R inv ag: inverse agonists of human GLP-1 receptor | P43220 | Potency, µM (series often up to 38.3 µM), for the others: at the top dose activity change, negative = inhibition, most hits filed as inhibitors | HEK293 GLP-1R CRE-luciferase, luminescence, 24 h; GLP-1R form is constitutively active | hit rate 1.6% among 410,000; also: % is scaled to controls: 0 for no effect and ±100 for the full control effect; nearly all actives have a fitted effect of over 55% in size
# Target sequence (P43220 whole entry, looked up): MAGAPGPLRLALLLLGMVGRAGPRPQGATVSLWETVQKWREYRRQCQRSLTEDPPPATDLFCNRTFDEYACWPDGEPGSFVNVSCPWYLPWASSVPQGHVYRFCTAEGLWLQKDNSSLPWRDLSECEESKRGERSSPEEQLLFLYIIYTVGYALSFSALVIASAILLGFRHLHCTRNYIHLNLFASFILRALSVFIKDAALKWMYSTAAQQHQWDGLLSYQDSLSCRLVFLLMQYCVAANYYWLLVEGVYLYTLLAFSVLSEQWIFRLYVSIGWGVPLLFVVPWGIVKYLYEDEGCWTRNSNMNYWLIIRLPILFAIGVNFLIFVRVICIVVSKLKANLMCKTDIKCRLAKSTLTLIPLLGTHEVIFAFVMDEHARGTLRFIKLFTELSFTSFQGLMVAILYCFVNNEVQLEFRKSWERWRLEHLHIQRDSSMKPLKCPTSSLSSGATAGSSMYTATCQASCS
#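 GLP-1R inverse agonism mode: basal reporter luminescence in engineered HEK293 cells measured after one day of compound exposure at 37 deg C, with a 12 min room-temperature detection step.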
# GLP-1R agonist: agonists of human GLP-1 receptor | hit rate 0.007% among 380,000 | AID 624172 | P43220 | HEK293 GLP-1R CRE-luciferase, luminescence, 4-6 h; cells express a hypersensitive GLP-1R form | Potency, µM (top dose mostly 45.6 µM), for inactives: at the top dose activation, hits mostly activators; also: % of control where 0% means no effect
# The depositor's hits bear a star; i = inactive; ? = inconclusive; . = not tested or not shown; [ ] = remark or other dose. Calls follow the shape of the dose curve; as a rule, active = well fitted curve in the direction sought with a large enough effect; inconclusive = small, poorly fitted or top-dose-only effect, or another doubt; inactive = no such curve, though single readings can be large; an effect the other way counts as inactive or inconclusive. Potency is read from the fitted curve at half-maximal effect.
SMILES,HEK293 tox,PTHR1 ag,RGS4 inhibitor,KAT2A inh,GLP1R inv ag,GLP-1R agonist
CSc1nc(C)cc(C)c1S(=O)(=O)c1ccccc1C,-3%,-26%[57.5 µM],4%,-28%,5µM*,-11%
O=C(NCCN1CCOCC1)C(=O)NCC1OCCN1S(=O)(=O)c1ccccc1 (stereo not given),5%,i,-9%,?,2%,-5%
COc1cccc(C(C)NC(=O)c2c(F)cccc2Cl)c1 (stereo not given),-8%,i,10%,-6%,-8%,0%
CN(CCCNC(=O)CSc1cc(=O)n(C)c2cc(Cl)ccc12)Cc1ccccc1,-16%,i,22%,-2%,7.9µM*,21%
Cn1c(-c2ccccc2)cc2ccccc21,-2%,i,-28%,0%,-12%,4%
Fc1ccccc1N1CCN(c2cnc3ccccc3n2)CC1,-3%,-26%[57.5 µM],-14%,.,10µM*,0%
CCCC(=O)Nc1ccc(-c2nc3ncccc3o2)cc1C,-4%,-14%,5%,-12%,10%,.
Cc1cc(C)c2nc(N(CCN(C)C)C(=O)c3ccc(S(=O)(=O)N(C)CC4CCCO4)cc3)sc2c1 (stereo not given),5%,-2%,-10%,1%,10µM*,-6%
C=CCC1(CC=C)CC(Cc2cnccn2)N(C(=O)OC(C)(C)C)C1 (stereo not given),-20%,-56%,.,.,?,9%
CCN(CC)S(=O)(=O)c1ccc(N2CCOCC2)c(NC(=O)c2cc(C)cc(C)c2)c1,1%,i,-3%,11%,-22%,18%
COc1nc(C)cc(C)c1S(=O)(=O)c1ccccc1C,0%,i,-5%,-8%,?,0%
Cc1ccc(NC(=O)N2CCCCCC2)cc1C,-15%,-17%,-8%,1%,-5%,8%
COc1ccc(C(C)=O)cc1Cn1c(C)c(C(=O)NCCC#N)sc1=O,-7%,i,.,.,24%,-3%
CCOCc1cc(CN2CCCC(CNC(=O)c3ccco3)C2)ccc1OC (stereo not given),-11%,-23%,-8%,-2%,3%,6%
O=C(NCC1CCCO1)c1ccc2c(c1)N(Cc1ccc(Cl)cc1)CCS2 (stereo not given),-17%,-17%,.,.,10µM*,8%
CC(C)n1ncc2c(C(=O)Nc3cccc(C#N)c3)cc(C3CC3)nc21,22%,-32%,-8%,-12%,8.9µM*,-1%
Cc1sc2ncn(CCn3cnc4sc(C)c(C)c4c3=O)c(=O)c2c1C,-11%,-18%[57.5 µM],-11%,4%,5µM*,-1%
O=C(O)c1cccc(N/N=C/c2ccc(F)c(F)c2)c1,-3%,i,-9%,-10%,?,-17%
O=C(CNC(=S)N(Cc1ccccc1)Cc1cccs1)NCc1ccc(F)cc1,-24%,-22%,-2%,-5%,2.8µM*,7%
CCOC(=O)C1=CN(Cc2cccc(F)c2)S(=O)(=O)NC1c1ccc(Br)cc1F (stereo not given),1%,-29%,-4%,-16%,10µM*,1%
COCCN(CCOC)C(=O)c1cc2c(=O)n3ccccc3nc2s1,110%,i,9%,18µM*,11%,25%
CC(C)[C@H](NC(=O)c1ccccc1F)C(=O)OCCN1C(=O)c2ccccc2C1=O,10%,-63%,-38%,-4%,21%,15%
CCOC(=O)c1sc(NC(=S)NC(=O)CC(C)C)cc1C,?,-3%[57.5 µM],-11%[11.4 µM],-12%,10µM*,4%
CC(C)(C)c1ccc(S(=O)(=O)N2CCCCC2)cc1,-2%,-8%,-20%,1%,?,-2%
Cc1cccc(NC(=O)CSc2nc3ccccc3c3nc(CCc4c(C)n[nH]c4C)nn23)c1,5µM*,-21%[57.5 µM],4%,-9%,?,-16%
SMILES,HEK293 tox,PTHR1 ag,RGS4 inhibitor,KAT2A inh,GLP1R inv ag,GLP-1R agonist
O=C1/C(=C/c2ccc(N3CCOCC3)o2)SC(=Nc2ccccc2)N1CCc1c[nH]c2ccccc12,?,-58%,?,1%,1.1µM*,-53%
CC(C)CC1C(=O)N(Cc2cn(CCC3OCCO3)nn2)CCS(=O)(=O)N1Cc1ccc(-c2cccc(N(C)C)c2)cc1 (stereo not given),-3%,-17%,.,.,?,-3%
O=C(Cn1c(=O)n(CCc2ccccc2)c(=O)c2c3c(sc21)CCCC3)Nc1ccc(F)c(F)c1,3%,-14%,-3%,-5%,13%,1%
CC1CN(Cc2ccccc2)c2ccccc2NC1=S (stereo not given),?,-25%,5%,-1%,11µM*,-3%
CC(C)(C)c1cc(C(=O)NN)n(Cc2ccc(F)cc2)n1,4%,-9%,5%,-5%,?,3%
CCCCCCn1c(=O)n2n(c1=O)C[C@]1(OC(=O)NCC3CCCCC3)CN(S(=O)(=O)c3ccc(C)cc3)C[C@]1(O)C2,-20%,-53%,.,.,10µM*,-3%
CC1CCN(C(C(=O)Nc2ccc(C(C)C)cc2)c2ccc3c(c2)OCO3)CC1 (stereo not given),-1%,-37%,-13%,-14%,4.5µM*,0%
Nc1nc(-c2ccc(NC(=O)c3ccco3)cc2)cs1,-5%,-27%,-15%,-7%,7.9µM*,5%
Cc1ccc(-c2ccc(CN3C(CC(C)C)C(=O)N(Cc4cn(CC5CCCCC5)nn4)CCS3(=O)=O)cc2)cc1 (stereo not given),0%,-1%,.,.,16%,10%
CCCCCCC[C@@H](C/C=C/CCC(=O)N(C)C/C(=C/Cl)C/C(=C\C(=O)N1C[C@H](O)CC1=O)OC)OC,-19%,-48%,-30%,-18%,11µM*,4%
CC(C)(C)C(=O)NCCc1nc2ccccc2n1CCCCOc1ccc(Cl)cc1,-21%,-38%,-7%,-26%,10µM*,.
COc1ccc(CCNC(=O)c2ccc(Cn3c(=O)c4ccccc4n(Cc4ccc(F)cc4Cl)c3=O)cc2)cc1OC,8%,-11%,6%,-1%,21%,-1%
